ChEMBL document CHEMBL3988442, “University of Dundee, Small-Polar-MMV Screening Library” (2021)
The campaign covered roughly 48,000 compounds. About 13,000 (27%) showed an effect of 50% or more. Some of the results follow.

system: Wolbachia pipientis; experiment: Anti-Wolbachia Cell-Based Screen; format: functional; parameters: scale not given: in the data most compounds retested in dose-response had high values; settings: 5 µM

Row | Compound | Percent Effect [%]
1 | CC(=O)N1CCC(NC(=O)c2cc(Cl)ccc2-n2cnnn2)CC1 | 22.58
2 | Cc1oc(C)c(C(=O)NS(=O)(=O)c2ccc3c(c2)OCCO3)c1Br | 78.36
3 | N#Cc1c(C2CC2)cc(-c2ccc(O)cc2)nc1N | -0.3878
4 | Cn1ccnc1CN1CCN(c2ccc(C#N)cc2F)CC1 | 2.933
5 | COCc1noc(-c2nn(-c3ccc(F)c(F)c3)c3c2CCC3)n1 | -11.94
6 | COc1cccc(N2CCN(C(=O)C(C)Oc3ccccc3)CC2=O)c1 (stereo unspecified) | 9.152
7 | N#Cc1ccc(C(=O)N2CCOC[C@H](Oc3cnccn3)C2)cc1 | -4.484
8 | Nc1nc2c(c(N3CCC(CN4CCCC4=O)CC3)n1)CCNCC2 | -8.42
9 | CC1(C)CNC(=O)CN(C(=O)CCc2ccccc2)C1 | 92.84
10 | COCC1CN(Cc2ccc(F)cc2)Cc2nnn(CC3CC3)c21.O=C(O)C(F)(F)F (stereo unspecified) | -1.939
11 | OC(CN1CC(n2cccn2)C1)c1ccc2c(c1)OCCO2 (stereo unspecified) | -60.78
12 | Cc1noc(C2CCC3(CCN(C(=O)c4cc(C5CC5)on4)CC3)O2)n1 (stereo unspecified) | 104.1
13 | COc1cccc([C@@H]2CN(C3CSCCSC3)C[C@H]2C(=O)O)c1 | -1.681
14 | COc1cc(C)c(NC(=O)NCCn2cccc2)cc1OC | 2.296
15 | CC(=O)NCc1nn(C)c2c1CN(Cc1ccsc1)C2.O=C(O)C(F)(F)F | -1.224
16 | CC(=O)NCCNC(=O)c1cc(Br)c2c(c1)OCCO2 | -14.07
17 | CC(C)(C)c1ncc2c(n1)CN(C(=O)c1ccncc1)C2 | 6.547
18 | CNC(=O)c1ccc(-c2ccc(CNS(=O)(=O)N(C)C)cc2)nc1C | 96.06
19 | COc1ccc(C2CC(=O)c3c(O)cc(O)cc3O2)cc1O (stereo unspecified) | -2.499
20 | Cc1ncccc1NC(=O)[C@@H]1C[C@@H]2CCN(Cc3cccs3)C[C@H]2O1.O=C(O)C(F)(F)F.O=C(O)C(F)(F)F | -1.319
21 | CCN(Cc1ccc2c(c1)OCO2)C(=O)NC(C)Cn1cccn1 (stereo unspecified) | 4.631
22 | Clc1ccc(OCCCN2CCOC(Cn3cncn3)C2)cc1 (stereo unspecified) | 88.34
23 | c1ccc(CCN2CCCC2c2ccnc(Nc3ncccn3)n2)cc1 (stereo unspecified) | 212.6

Row | Compound | Percent Effect [%]
24 | CC(=O)N1CCO[C@@H]2CN(C(=O)NCc3cccnc3)CC[C@@H]2C1.O=C(O)C(F)(F)F | -5.554
25 | C[C@H]1C[C@H]2CN(C(=O)c3cccc4c3OCCO4)CC[C@H]2O1 | 2.231
26 | CN(Cc1ccccc1)c1ncccc1CNC1CCCC1 | -55.14
27 | Cc1ccc(OCC(=O)NC2CC2)nc1 | -4.219
28 | CNC(=O)CNC(=O)Nc1ccc(F)c(Br)c1 | 3.521
29 | O=C(CN1CCOC(c2ccc(Cl)s2)C1)NCc1ccco1 (stereo unspecified) | 16.69
30 | CN1CCn2c(-c3ccccc3)cnc2C12CCN(CC1CC1)CC2.O=C(O)C(F)(F)F.O=C(O)C(F)(F)F.O=C(O)C(F)(F)F | -7.532
31 | O=C(NCc1ccc(-n2cncn2)nc1)c1cc(Cl)ccn1 | 100.5
32 | Cc1occc1CN(C)C(=O)Nc1ccc(=O)n(C)c1 | 5.737
33 | CC(C)CCN1C2(CCN(c3ncccn3)C2)c2ccccc2S1(=O)=O (stereo unspecified) | 105.2
34 | CN(Cc1ccccn1)C(=O)c1nn(C)c2c1CCN(CC1CC1)C2.O=C(O)C(F)(F)F.O=C(O)C(F)(F)F.O=C(O)C(F)(F)F | -10.9
35 | COc1nc(C)c(C(=O)NCc2cc(N3CCOCC3)ncn2)s1 | -8.084
36 | Cc1ccc(C(C)(C)CNC(=O)NC(C)Cn2cncn2)cc1 (stereo unspecified) | 14.21
37 | CCCc1nnc(NC(=O)NC(C)Cn2cccn2)s1 (stereo unspecified) | 106.7
38 | Cc1cnn(CC2CCCN2C(=O)c2ccccc2-n2cnnn2)c1 (stereo unspecified) | 114.3
39 | COCC1CC2(CCN(C(=O)c3oc4ccccc4c3C)CC2)CO1 (stereo unspecified) | -1.277
40 | CCN(Cc1ccc2c(c1)OCO2)S(=O)(=O)N(C)C | 94.54
41 | c1nc(N2CCN(Cc3nnnn3C3CC3)CC2)c2sccc2n1 | -5.403
42 | O=C(N1CCC(Oc2ccncc2)CC1)C1(c2ccc(F)cc2)CC1 | 4.458
43 | Cn1cc(C(=O)Nc2cccc(Oc3ccncc3)c2)ccc1=O | -26.42
44 | Cc1cc(-c2nn(C)c(Cl)c2CN2CCOC(C(=O)O)C2)no1 (stereo unspecified) | -7.215
45 | CC(C)c1nc(CN(C)C2CCCN(c3cccnn3)C2)no1 (stereo unspecified) | 109.3
46 | CN1Cc2nnc(C3CCOCC3)n2C(Cc2c[nH]cn2)C1 (stereo unspecified) | -4.297
